# Laboratory results from PubChem BioAssay.
# “And” between values parts separate entries of the source, which are not always exact repeats. Identical values can stand only once. The source made the active and inactive calls.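 Rule for the calls, unless noted: active = thallium flux through the channel raised or lowered by more than 3 SD from vehicle-only wells, actives on both sides; inactive = the rest.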
# Assays:
# [1] = Wnt pathway potentiators raising nuclear beta-catenin – imaging, WNT3A-conditioned medium, mouse C2C12, NPC library, primary screen (AID 1117326; in the data active = nuclear beta-catenin stimulation mostly above about 4.2%, no sharp cut-off; inactive = mostly below about 10%); conditions: stronger effect = higher value
# [2] = stimulators of insulin release from INS-1E, primary screen, cell-based, 5 mM glucose, NPC library (AID 1117329;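 active = compound raises insulin release from rat beta cells at 5 mM glucose, no numeric limit stated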); conditions: rat INS-1E insulin secretion, at 10 µM, stronger effect = higher value
# [3] = growth inhibition of GSK3B-pretreated HCT116 cells – cell-based, CellTiter-Glo, 0.2 to 20 µM (AID 1117336;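 active = compounds lowering colon cancer cell viability after pretreatment blocking the GSK3B kinase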); conditions: HCT116 viability after GSK3B inhibitor, at 20 µM, stronger effect = higher value
# [4] = inhibition of endothelial tube formation, primary screen, imaging, VEGF stimulated, CD31 staining, tube area, NPC library (AID 1117340;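 active = compound that reduces growth-factor-driven endothelial tube area in a mixed cell culture, no cutoff stated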); conditions: VEGF-stimulated ADSC/ECFC co-culture, at 10 µM, stronger effect = higher value
# [5] = GLP1 release stimulators, primary, NCI-H716, NPC library (AID 1117341;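 active = compound raises GLP1 secretion from the human gut endocrine cells, with no numeric limit stated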); conditions: NCI-H716 cells, at 10 µM, stronger effect = higher value
# [6] = HCT116 colon cancer cell growth inhibition, primary screen, CellTiter-Glo luminescence, NPC library (AID 1117342;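 active = compounds that lower survival of HCT116 colon cancer cells in the luminescence readout, no numeric limit stated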); conditions: at 20 µM (top of the series)
# [7] = reduced SW480 viability measured with CellTiter-Glo, NPC library, primary (AID 1117343;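 active = compounds that lower viability of the colon cancer cells in the luminescence readout, with no numeric limit stated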); conditions: CellTiter-Glo luminescence; at 20 µM (top of the series)
# [8] = NPC library primary testing for decreased DLD-1 cell viability via CellTiter-Glo (AID 1117346;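 active = compounds that lower survival of DLD-1 colon cancer cells in the luminescence readout, no cutoff given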); conditions: DLD-1 viability, CellTiter-Glo luminescence; at 20 µM (top of the series)
# [9] = target: 6-phosphogluconate dehydrogenase, decarboxylating (Homo sapiens) (UniProt P52209); assay: inhibition of human phosphogluconate dehydrogenase – biochemical, recombinant enzyme, NADPH absorbance, primary screen (AID 1159550;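 active = at least 20% inhibition of 6-phosphogluconate dehydrogenase activity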); conditions: recombinant 6PGD, NADPH absorbance 341 nm; at 10 µM; stronger effect = higher value
# [10] = EMT-state selective cytotoxicity in co-culture – imaging, PC-3E GFP, TEM4-18 mCherry, primary screen (AID 1345086;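 active = compounds killing one labelled cell type while sparing the other, by normalised counts and ratio limits, not self-fluorescent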;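 for all read-outs here: cells exposed to compound for 72 h before imaging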;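 for red/green cell ratio (normalised): normalised mesenchymal count divided by normalised epithelial count so high means epithelial killing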); conditions: PC-3E GFP / TEM4-18 mCherry co-culture, imaging cell counts, at 1 µM; for red/green cell ratio (normalised): actives lie on both sides, counts scaled to control wells, 1 = unselective
# [11] = viability loss with induced miR-34 in A549 – imaging, A549 dox-inducible miR-34, nuclei and caspase counts, primary screen (AID 1347080); conditions: A549 miR-34 inducible, Hoechst nuclei count, 48 h; measured here: total cells without miR-34 induction
# [12] = MELAS cybrid and Rieske KO viability enhancers – cell-based, MELAS cybrids, Rieske KO mouse fibroblasts, CellTiter-Glo, primary screen (AID 1508586;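 active = mean z-score across replicates of 1.96 or higher in either the MELAS or the Rieske mutant cell line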;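 note: z relative to plate mean and SD of compound and empty wells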); conditions: low glucose
# [13] = target: NAD(+) hydrolase SARM1 (Homo sapiens) (UniProt Q6SZW1); assay: blocking NAD cleavage by SARM1 SAM-TIR – cell lysate, NAD-Glo luminescence (AID 1508614;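 active = compound whose remaining NAD level is above about 45 nM, limit read from the data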;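 note: higher remaining NAD means stronger inhibition of SARM1 NADase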); conditions: SAM-TIR HEK293T lysate NADase, at 1 µM, stronger effect = higher value
# [14] = target: Mitogen-activated protein kinase 7 (Homo sapiens) (UniProt Q13164); assay: Gal4-ERK5 driven luciferase induction – cell-based, HTS, primary screen (AID 1508626;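 active = luciferase signal above three times the same-plate solvent-only control wells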;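 note: luciferase driven by Gal4-ERK5 fusion binding five Gal4 sites before minimal TATA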); conditions: HeLa Gal4-ERK5 transactivation, 18 h, at 5 µM, stronger effect = higher value
# [15] = system: F380Y; assay: BK channel mutant inhibitors and activators – cell-based, U2OS BacMam, thallium flux, beta subunits, selectivity assay, profiling panel (AID 1259406); conditions: U2OS BacMam BK variants, at 30 µM;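 note: initial slope of Thallos dye fluorescence rise after thallium is added; log ratio against the mean of 0.3% DMSO vehicle wells on the same plate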
# [16] = system: F380Y/beta2Delta; assay: as above; conditions: U2OS BacMam BK variants, at 30 µM
# [17] = target: Calcium-activated potassium channel subunit alpha-1 (Homo sapiens) + Leucine-rich repeat-containing protein 26 (Homo sapiens) (UniProt Q12791+Q2I0M4); assay: as above; conditions: U2OS BacMam BK variants, F380Y/Slo1WT/gamma1, at 30 µM
# [18] = system: R275C; assay: as above; conditions: U2OS BacMam BK variants, at 30 µM
# [19] = system: R275C/beta1; assay: as above; conditions: U2OS BacMam BK variants, at 30 µM
# [20] = system: R275C/beta2Delta; assay: as above; conditions: U2OS BacMam BK variants, at 30 µM
# [21] = measured here: epithelial PC-3E GFP cell survival
# [22] = measured here: mesenchymal TEM4-18 mCherry cell survival
# [23] = MELAS cybrid survival, CellTiter-Glo 48 h, stronger effect = higher value
# [24] = Rieske KO mouse fibroblast survival, CellTiter-Glo 72 h
# Sequence of Mitogen-activated protein kinase 7 (Homo sapiens) (Q13164 whole entry, looked up, the tested form may be a part): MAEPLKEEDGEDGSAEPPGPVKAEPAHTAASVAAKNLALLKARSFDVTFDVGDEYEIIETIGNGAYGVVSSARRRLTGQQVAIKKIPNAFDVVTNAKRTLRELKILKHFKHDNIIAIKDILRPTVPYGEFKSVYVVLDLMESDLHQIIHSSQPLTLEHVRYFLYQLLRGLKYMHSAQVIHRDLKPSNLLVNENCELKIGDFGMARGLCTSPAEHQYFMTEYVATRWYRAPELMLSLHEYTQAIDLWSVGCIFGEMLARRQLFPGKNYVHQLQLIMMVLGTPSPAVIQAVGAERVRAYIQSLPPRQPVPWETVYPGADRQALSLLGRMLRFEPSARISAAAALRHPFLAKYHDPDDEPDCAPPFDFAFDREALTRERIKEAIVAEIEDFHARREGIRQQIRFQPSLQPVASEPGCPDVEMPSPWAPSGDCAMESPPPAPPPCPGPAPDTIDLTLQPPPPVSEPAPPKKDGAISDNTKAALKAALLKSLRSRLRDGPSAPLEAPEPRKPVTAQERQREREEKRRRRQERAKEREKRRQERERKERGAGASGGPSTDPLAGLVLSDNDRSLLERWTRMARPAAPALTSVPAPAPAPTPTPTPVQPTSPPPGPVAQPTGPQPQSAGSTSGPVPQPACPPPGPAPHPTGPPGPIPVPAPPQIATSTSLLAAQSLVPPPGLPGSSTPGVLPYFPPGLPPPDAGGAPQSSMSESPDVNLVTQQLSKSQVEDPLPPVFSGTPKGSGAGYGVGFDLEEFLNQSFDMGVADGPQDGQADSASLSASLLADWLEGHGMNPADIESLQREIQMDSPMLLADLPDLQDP
# Sequence of Calcium-activated potassium channel subunit alpha-1 (Homo sapiens) + Leucine-rich repeat-containing protein 26 (Homo sapiens) (Q2I0M4 whole entry, looked up, one chain of several): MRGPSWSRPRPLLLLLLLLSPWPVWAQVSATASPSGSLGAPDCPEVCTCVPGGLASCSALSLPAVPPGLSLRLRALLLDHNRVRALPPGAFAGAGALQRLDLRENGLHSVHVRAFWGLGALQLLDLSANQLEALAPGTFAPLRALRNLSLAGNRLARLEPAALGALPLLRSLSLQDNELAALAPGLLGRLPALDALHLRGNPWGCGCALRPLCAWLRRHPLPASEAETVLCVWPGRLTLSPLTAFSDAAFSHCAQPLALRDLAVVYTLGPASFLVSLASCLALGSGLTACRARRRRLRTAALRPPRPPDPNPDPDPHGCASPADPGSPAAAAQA
# Sequence of NAD(+) hydrolase SARM1 (Homo sapiens) (Q6SZW1 whole entry, looked up, the tested form may be a part): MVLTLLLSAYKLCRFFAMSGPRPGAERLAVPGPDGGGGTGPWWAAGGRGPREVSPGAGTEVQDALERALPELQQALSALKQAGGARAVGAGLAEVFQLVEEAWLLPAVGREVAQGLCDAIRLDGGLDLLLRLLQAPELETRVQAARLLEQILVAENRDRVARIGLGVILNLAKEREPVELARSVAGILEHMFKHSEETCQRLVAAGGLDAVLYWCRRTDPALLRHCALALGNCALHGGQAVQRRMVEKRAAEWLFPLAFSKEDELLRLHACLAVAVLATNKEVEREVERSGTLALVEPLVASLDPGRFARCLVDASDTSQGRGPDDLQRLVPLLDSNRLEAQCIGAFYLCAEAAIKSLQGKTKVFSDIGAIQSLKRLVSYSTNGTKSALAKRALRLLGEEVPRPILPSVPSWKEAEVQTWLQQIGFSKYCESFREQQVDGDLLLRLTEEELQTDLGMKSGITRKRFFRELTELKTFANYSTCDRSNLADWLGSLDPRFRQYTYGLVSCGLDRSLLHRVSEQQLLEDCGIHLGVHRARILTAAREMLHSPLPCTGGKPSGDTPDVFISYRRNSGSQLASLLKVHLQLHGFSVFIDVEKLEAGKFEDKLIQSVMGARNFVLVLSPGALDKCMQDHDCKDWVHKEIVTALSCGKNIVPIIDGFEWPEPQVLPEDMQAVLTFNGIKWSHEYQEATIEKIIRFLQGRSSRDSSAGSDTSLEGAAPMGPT
# Sequence of 6-phosphogluconate dehydrogenase, decarboxylating (Homo sapiens) (P52209 whole entry, looked up): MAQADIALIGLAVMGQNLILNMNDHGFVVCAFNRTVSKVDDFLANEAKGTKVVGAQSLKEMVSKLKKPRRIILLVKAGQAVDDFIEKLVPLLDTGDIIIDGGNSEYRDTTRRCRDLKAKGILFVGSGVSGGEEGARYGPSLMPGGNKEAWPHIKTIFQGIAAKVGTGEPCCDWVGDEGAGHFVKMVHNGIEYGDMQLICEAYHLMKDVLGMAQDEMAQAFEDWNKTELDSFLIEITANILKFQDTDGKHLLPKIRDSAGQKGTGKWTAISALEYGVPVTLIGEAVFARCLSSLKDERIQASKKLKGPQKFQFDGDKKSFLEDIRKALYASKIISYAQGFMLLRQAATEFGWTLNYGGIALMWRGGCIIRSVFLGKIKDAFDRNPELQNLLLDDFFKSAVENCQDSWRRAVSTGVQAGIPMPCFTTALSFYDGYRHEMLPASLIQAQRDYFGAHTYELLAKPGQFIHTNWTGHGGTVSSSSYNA
compound,measurement,setting,value
CC(C)(C)NCC(O)c1cc(O)cc(O)c1 (stereo unspecified),nuclear beta-catenin stimulation,[1]; at 10 µM,1.5% (inactive)
same,nuclear beta-catenin stimulation,"[1]; stimulation, at 2 µM",3.1%
same,insulin secretion stimulation,[2],-1% (inactive)
same,viability decrease,[3],-25.1% (inactive)
same,tube area decrease,[4],-9.7% (inactive)
same,GLP1 secretion stimulation,[5],1.4% (inactive)
same,inhibition of viability,[6],3.9% (inactive)
same,viability decrease (inhibition),[7],20.2% (inactive)
same,viability decrease (inhibition),[8],-3.5% (inactive)
same,inhibition,[9],-13.6% (inactive)
same,red/green cell ratio (normalised),[10],1.28 (inactive)
same,normalised cell number,[10]; [21],0.91
same,normalised cell number,[10]; [22],1.16
same,cell count,[11],10100 and 11300 and 12600
same,z-score,[12]; [23],-0.672 (inactive)
same,z-score,[12]; [24],-0.203
same,remaining NAD,[13],10 nM (inactive)
same,luciferase signal,[14],108 AU (inactive)
same,log fold change Tl+ flux,[15],0.00388 (inactive)
same,log fold change Tl+ flux,[16],0.0185 (inactive)
same,log fold change Tl+ flux,[17],0.00552 (inactive)
same,log fold change Tl+ flux,[18],0.00159 (inactive)
same,log fold change Tl+ flux,[19],-0.00541 (inactive)
same,log fold change Tl+ flux,[20],-0.00466 (inactive)
C=C(CC)C(=O)c1ccc(OCC(=O)O)c(Cl)c1Cl,nuclear beta-catenin stimulation,[1]; at 10 µM,3% (inactive)
same,nuclear beta-catenin stimulation,"[1]; stimulation, at 2 µM",1.4%
same,insulin secretion stimulation,[2],-2.5% (inactive)
same,viability decrease,[3],24.9% (inactive)
same,tube area decrease,[4],52.6% (active)
same,GLP1 secretion stimulation,[5],3.1% (inactive)
same,inhibition of viability,[6],-25.8% (inactive)
same,viability decrease (inhibition),[7],122% (active)
same,viability decrease (inhibition),[8],14.8% (inactive)
same,inhibition,[9],9.98% (inactive)
same,red/green cell ratio (normalised),[10],0.98 (inactive)
same,normalised cell number,[10]; [21],0.92
same,normalised cell number,[10]; [22],0.9
same,cell count,[11],10500 and 9830 and 12200
same,z-score,[12]; [23],0.232 (inactive) and -0.08 (inactive)
same,z-score,[12]; [24],-0.298 and 0.189
same,remaining NAD,[13],10 nM (inactive)
same,luciferase signal,[14],64 AU (inactive)
same,log fold change Tl+ flux,[15],-0.0103 (inactive)
same,log fold change Tl+ flux,[16],-0.0325 (inactive)
same,log fold change Tl+ flux,[17],0.0507 (inactive)
same,log fold change Tl+ flux,[18],-0.00646 (inactive)
same,log fold change Tl+ flux,[19],0.0596 (inactive)
same,log fold change Tl+ flux,[20],0.0176 (inactive)
CC(=O)Nc1nnc(S(N)(=O)=O)s1,nuclear beta-catenin stimulation,[1]; at 10 µM,0.1% (inactive)
same,nuclear beta-catenin stimulation,"[1]; stimulation, at 2 µM",-0.2%
same,insulin secretion stimulation,[2],-1.1% (inactive)
same,viability decrease,[3],-1.8% (inactive)
same,tube area decrease,[4],-16.7% (inactive)
same,GLP1 secretion stimulation,[5],1.4% (inactive)
same,inhibition of viability,[6],1.7% (inactive)
same,viability decrease (inhibition),[7],31.5% (inactive)
same,viability decrease (inhibition),[8],6.2% (inactive)
same,inhibition,[9],-4.83% (inactive)
same,red/green cell ratio (normalised),[10],1.26 (inactive)
same,normalised cell number,[10]; [21],0.92
same,normalised cell number,[10]; [22],1.17
same,z-score,[12]; [23],-0.627 (inactive)
same,z-score,[12]; [24],0.11
same,remaining NAD,[13],10 nM (inactive)
same,luciferase signal,[14],44 AU (inactive)
same,log fold change Tl+ flux,[15],0.0439 (inactive)
same,log fold change Tl+ flux,[16],0.0368 (inactive)
same,log fold change Tl+ flux,[17],-0.0199 (inactive)
same,log fold change Tl+ flux,[18],0.0184 (inactive)
same,log fold change Tl+ flux,[19],-0.00169 (inactive)
same,log fold change Tl+ flux,[20],0.0403 (inactive)
